According to paper PMC11574364:

Key:
Assay in all cases: protein domain microarray probed with biotinylated miRNA; Domain array: 20 mM Tris-HCl pH 7.4, 200 mM KCl, 0.2 mM EDTA, 0.05% NP40, 2 ug/ul heparin, overnight 4 C. ORF array: PBS pH 7.0 with RNase inhibitor, 100 ng RNA; high values mean tight binding
Conditions in all cases: ssRNA
CELF2(1-2) = CELF2(1-2) (Homo sapiens, UniProt O95319)
Acinus(1) = biological target: T1, Acinus(1) (Homo sapiens, UniProt Q9UKV3)
T1 sequence: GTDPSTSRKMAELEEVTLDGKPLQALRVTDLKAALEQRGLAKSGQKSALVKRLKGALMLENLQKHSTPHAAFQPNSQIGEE

CELF4(1-2) = CELF4(1-2) (Homo sapiens, UniProt Q9BZC1)
BOLL = biological target: T2, BOLL (Homo sapiens, UniProt Q8N9W6)
T2 sequence: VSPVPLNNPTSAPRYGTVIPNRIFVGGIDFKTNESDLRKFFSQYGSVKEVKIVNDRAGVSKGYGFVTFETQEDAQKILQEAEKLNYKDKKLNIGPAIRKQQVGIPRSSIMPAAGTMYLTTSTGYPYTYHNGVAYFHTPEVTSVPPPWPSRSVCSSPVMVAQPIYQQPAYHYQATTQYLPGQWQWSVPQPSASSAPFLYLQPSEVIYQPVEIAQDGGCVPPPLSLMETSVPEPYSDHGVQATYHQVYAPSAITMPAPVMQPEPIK

CELF1(1-2) = CELF1(1-2) (Homo sapiens, UniProt Q92879)
CELF4(3) = CELF4(3) (Homo sapiens, UniProt Q9BZC1)
CELF2(3) = CELF2(3) (Homo sapiens, UniProt O95319)
CELF1(3) = CELF1(3) (Homo sapiens, UniProt Q92879)
A2BP1 = biological target: T3, A2BP1 (Homo sapiens, UniProt Q9NWB1)
T3 sequence: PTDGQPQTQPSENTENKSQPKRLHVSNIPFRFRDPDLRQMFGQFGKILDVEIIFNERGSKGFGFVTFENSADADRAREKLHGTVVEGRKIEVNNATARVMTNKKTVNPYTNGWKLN

G3BP-2 = biological target: T4, G3BP-2 (Homo sapiens, UniProt Q9UN86)
T4 sequence: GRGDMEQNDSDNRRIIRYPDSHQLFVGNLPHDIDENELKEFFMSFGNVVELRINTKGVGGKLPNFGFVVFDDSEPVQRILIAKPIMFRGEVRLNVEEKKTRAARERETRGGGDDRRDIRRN

Sequence of CELF1(3) (Q92879 370-486): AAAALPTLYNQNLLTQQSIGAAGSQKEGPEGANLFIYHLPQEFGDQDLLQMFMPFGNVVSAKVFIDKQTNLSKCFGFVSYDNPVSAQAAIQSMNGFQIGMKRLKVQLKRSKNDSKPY
Sequence of CELF1(1-2) (Q92879 1-210): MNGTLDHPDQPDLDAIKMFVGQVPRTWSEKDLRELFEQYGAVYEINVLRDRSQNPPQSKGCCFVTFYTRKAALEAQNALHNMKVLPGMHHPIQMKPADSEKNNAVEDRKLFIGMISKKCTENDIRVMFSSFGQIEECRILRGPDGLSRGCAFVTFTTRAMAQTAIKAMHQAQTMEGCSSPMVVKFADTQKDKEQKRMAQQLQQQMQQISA
Sequence of CELF2(1-2) (O95319 19-241): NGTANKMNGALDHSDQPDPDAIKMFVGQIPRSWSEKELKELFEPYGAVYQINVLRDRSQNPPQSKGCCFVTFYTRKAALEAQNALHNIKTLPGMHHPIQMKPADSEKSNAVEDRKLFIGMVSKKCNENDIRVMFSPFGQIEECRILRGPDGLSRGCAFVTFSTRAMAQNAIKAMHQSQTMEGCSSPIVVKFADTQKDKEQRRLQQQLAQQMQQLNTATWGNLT
Sequence of CELF2(3) (O95319 396-508): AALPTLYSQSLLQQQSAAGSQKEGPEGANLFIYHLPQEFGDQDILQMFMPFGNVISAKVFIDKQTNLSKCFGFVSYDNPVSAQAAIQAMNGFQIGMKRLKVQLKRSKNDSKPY
Sequence of CELF4(1-2) (Q9BZC1 31-250): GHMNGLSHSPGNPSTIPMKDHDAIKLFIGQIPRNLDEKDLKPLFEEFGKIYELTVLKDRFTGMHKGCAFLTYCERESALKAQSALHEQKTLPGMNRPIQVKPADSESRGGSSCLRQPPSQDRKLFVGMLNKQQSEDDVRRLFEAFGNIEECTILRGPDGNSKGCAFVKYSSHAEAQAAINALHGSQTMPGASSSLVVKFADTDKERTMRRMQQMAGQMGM
Sequence of CELF4(3) (Q9BZC1 380-486): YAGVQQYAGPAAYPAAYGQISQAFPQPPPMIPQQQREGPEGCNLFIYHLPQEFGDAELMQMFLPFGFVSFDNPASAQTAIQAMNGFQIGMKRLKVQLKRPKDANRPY

| Sequence | binding signal (CELF2(1-2)) [fluorescence intensity] | binding signal (Acinus(1)) [fluorescence intensity] | binding signal (CELF4(1-2)) [fluorescence intensity] | binding signal (BOLL) [fluorescence intensity] | binding signal (CELF1(1-2)) [fluorescence intensity] | binding signal (CELF4(3)) [fluorescence intensity] | binding signal (CELF2(3)) [fluorescence intensity] | binding signal (CELF1(3)) [fluorescence intensity] | binding signal (A2BP1) [fluorescence intensity] | binding signal (G3BP-2) [fluorescence intensity] |
| --- | --- | --- | --- | --- | --- | --- | --- | --- | --- | --- |
| UGAGGUAGUAGGUUGUGUGGUU | 156 ± 18.9 | 330 ± 24.8 | 241 ± 6.35 | 986 ± 65.6 | 32.2 ± 23.1 | 33.3 ± 4.99 | 2850 ± 134 | 2820 ± 118 | 3130 ± 57 | 967 ± 16.3 |
| AGAGGUAGUAGGUUGCAUAGUU | 63.2 ± 10.6 | 144 ± 9.49 | 73.4 ± 2.28 | 995 ± 54.2 | 20.1 ± 13.8 | 28.9 ± 2.98 | 2420 ± 70.3 | 2720 ± 64 | 4220 ± 134 | 942 ± 20.8 |
| UGAGGUAGUAGGUUGUAUAGUU | 29.8 ± 2.19 | 37 ± 6.58 | 30.5 ± 1.88 | 175 ± 17.3 |  |  | 2178 ± 19.2 | 2270 ± 106 | 1110 ± 13.1 | 117 ± 15.5 |
| UAGCUUAUCAGACUGAUGUUGA | 21.3 ± 6.6 |  | 20.5 ± 0.276 | 567 ± 57.8 | 45.6 ± 13.3 |  | 1040 ± 177 | 1160 ± 14.2 | 2210 ± 93.6 | 330 ± 22.3 |
| UGAGGUAGUAGGUUGUAUGGUU | 79.94 ± 0.219 | 162 ± 13.3 | 96 ± 8.15 | 423 ± 34.1 | 24.5 ± 18.4 | 24.3 ± 1.9 | 2750 ± 76 | 2750 ± 97.5 | 2938 ± 25.1 | 697 ± 11.7 |
| CAGUGCAAUGAUGAAAGGGCAU | 48.3 ± 1.66 | 130 ± 7.88 | 68.5 ± 5.81 | 433.1 ± 0.594 | 29.4 ± 2.27 | 22.5 ± 0.509 | 1010 ± 110 | 1043.4 ± 0.00707 | 3922 ± 30.6 | 1910 ± 49.7 |
